KDM5B inh: blocks human KDM5B histone demethylase activity | actives 2.6% (n = 220,000) | Potency, µM (series often up to 57.7 µM), most hits filed as inhibitors | AID 1347165 | Q9UGL1 | KDM5B demethylase, FDH-coupled NADH fluorescence (FDH is formaldehyde dehydrogenase); further: potency means the concentration at half of the fitted maximal effect; 0% is about no effect; nearly all actives have a fitted effect of over 70% in size
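Coupled FDH/NAD⁺ fluorescence readout. KDM5BΔAP 200 nM final; compound titration, 10 min RT preincubation; substrate mix 12.5 µM H3K4me3, 25 µM 2-OG, 50 µM Fe(II), 100 µM ascorbate, 0.25 mM NAD⁺, 0.25 U/mL FDH; ΔRFU over 30 min.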
IP6K1 inhibitor: blocks human inositol hexakisphosphate kinase 1; Q92551; IP6K1 kinase, ADP-Glo luminescence, 2 h; active compounds read low; activity change, % (series mostly up to about 58 µM); actives 0.81% (n = 140,000); AID 1645851; in the data active means activity change below about -25%; further: on the % scale 0 is the no-effect control and ±100 the full control effect
Target sequence (Q92551 whole entry, looked up): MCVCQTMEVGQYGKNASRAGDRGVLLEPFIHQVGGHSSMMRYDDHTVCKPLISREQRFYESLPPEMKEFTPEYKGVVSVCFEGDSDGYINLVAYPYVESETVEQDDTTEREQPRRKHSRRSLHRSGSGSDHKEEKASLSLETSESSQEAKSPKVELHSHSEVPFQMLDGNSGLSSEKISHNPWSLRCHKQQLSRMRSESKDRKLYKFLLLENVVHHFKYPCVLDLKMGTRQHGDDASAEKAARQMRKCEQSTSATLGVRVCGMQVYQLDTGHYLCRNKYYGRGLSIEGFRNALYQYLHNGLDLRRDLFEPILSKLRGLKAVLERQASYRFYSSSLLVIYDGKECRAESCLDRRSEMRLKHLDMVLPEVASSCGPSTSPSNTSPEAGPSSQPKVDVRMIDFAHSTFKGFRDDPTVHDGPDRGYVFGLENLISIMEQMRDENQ
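ADP-Glo luminescence measures ADP made by human IP6K1 during a 2 h RT reaction with ATP/IP6 (mix at 1.3 mM/130 uM); top library doses 57.5 and 19.1 uM final.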
SNCA expr inhib: SNCA gene expression inhibition; HEK-293 SNCA-luciferase knock-in, luminescence, 24 h; Potency, µM (titrated, usually from 57.2 µM), without a hit: at the highest dose activity change, negative = inhibition, actives largely listed as inhibitors; actives 0.17% (n = 140,000);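 further: potency means the concentration at half of the fitted maximal effect; plate controls were DMSO cells for no effect and cell-free wells for full effect; nearly all actives have a fitted effect of over 45% in size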
HEK293 viab: cell viability loss counter-screen; HEK-293-SNCA-luc viability, GF-AFC fluorescence, 24 h; Potency, µM (series often up to 57.1 µM), for the others: top-dose activity change, negative = cytotoxicity, most hits filed as cytotoxic; actives 0.12% (n = 150,000); AID 1671193;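 further: potency means the concentration at half of the fitted maximal effect; 0% = DMSO-treated cells and -100% = medium-only wells without cells; nearly all actives have a fitted effect of over 30% in size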
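Cytotoxicity counterscreen: after 24 h compound treatment of genome-edited SNCA-luciferase HEK-293 cells, live-cell protease substrate GF-AFC read by fluorescence after 30 min; activity scaled between DMSO (0%) and medium-only (-100%), curves Hill-fitted.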
IP6K1 conf: confirmation of human IP6K1 inhibitors; shares compounds with IP6K1 inhibitor; recombinant IP6K1 kinase, ADP-Glo luminescence, 2 h; Potency, µM (doses to about 49 µM), without a hit: top-dose activity change, negative = inhibition, usual class: inhibitors; actives 13% (n = 1,200); AID 1645852; further: potency means the concentration at half of the fitted maximal effect; on the % scale 0 is the no-effect control and ±100 the full control effect; nearly all actives have a fitted effect of over 65% in size
Active calls of the source: *; i = inactive; u = inconclusive; x = no result given; ! = not confirmed by another sample; [ ] = another dose, or the depositor's remark. Only some compounds are listed: those with a hit (about 2.8% of all), similar ones and a draw of the others. Unless noted, the call rests on the fitted dose curve; in most records, active means well fitted curve in the direction sought with a large enough effect; inconclusive means small, poorly fitted or top-dose-only effect, or another doubt; inactive means no such curve, though single readings can be large; an effect the other way counts as inactive or inconclusive.

SMILES | KDM5B inh | IP6K1 inhibitor | SNCA expr inhib | HEK293 viab | IP6K1 conf
CCCC1c2nccn2CCCN1C(=O)c1cocn1 (configuration not stated) | i | 0 | -3% | -4% | x
Cc1cnc(Nc2cccc(CN3CCOCC3)c2)nc1Nc1cccc(S(=O)(=O)NC(C)(C)C)c1 | x | -9 | -9% | -14% | 3%
COCCN(C)C(=O)c1nc2nc(-c3ccccc3)c(Cl)cc2n1C | u | -1 | 3%[87.6 µM] | 2%[87.6 µM] | x
O=C(CCc1ccccc1)N1CCC2(CC1)CC(N(Cc1ccccc1)C1CC1)CCO2 (configuration not stated) | i | -27* | -9% | 2% | -14%
CCCCCCCCCCCCCCCCC(C(=O)O)C(O)(CC(=O)O)C(=O)O (configuration not stated) | x | -78* | 31%[25.6 µM] | -8%[23.9 µM] | 23µM*
O=C(O)CSc1cc(NS(=O)(=O)c2ccc(Br)cc2)c2ccccc2c1O | x | -76* | x | u | u
CC(C)S(=O)(=O)NCC1Cn2cccc2CN1Cc1ccccc1 (configuration not stated) | u | -11 | -21% | -2% | x
Cn1c(CCC(=O)N2CCCOCC2)nc2cc(S(=O)(=O)N3CCCC3)ccc21 | i | -31* | 10% | 5% | -9%
Cc1ccc(-c2cc(C(F)(F)F)c(C#N)c(SCC(=O)O)n2)cc1 | u | -35* | 8% | -4% | 3%
COc1ccc(NC(=O)c2[nH]nc3c2CSc2ccccc2-3)c(OC)c1 | i | -44* | 7% | 8% | -6%
COc1ccc(CN2CCc3nc(C(=O)Nc4ccc(Cl)cc4)oc3CC2)cn1 | u | -3 | 6%[87.6 µM] | -19%[87.6 µM] | x
COc1cc2nc(Cl)nc(N3CC4CCC(C3)N4CC(F)(F)F)c2cc1OC | i | 19 | 10% | -21% | x
CCOc1ccc(CN(CCc2ccc3c(c2)OCO3)Cc2cc(OC)c(OC)cc2OC)cc1 | u | -30* | -4% | -5% | 51%
CN(C)[C@H]1CCCCN(C(=O)c2cnc3ccccn3c2=O)C1 | 32µM* | -34* | 19% | 2% | 18%
O=C(c1ccc2c(c1)OCO2)N1CCC2(CC1)C(=O)Nc1ccccc12 | i | -33* | -9% | -5% | u
O=c1c2nc(-c3ccncc3)ccc2ncn1-c1ccccc1 | i | 16 | 11%[87.6 µM] | 2%[87.6 µM] | x
COc1ccc(Cn2c(C3CCN(C(=O)c4cc(C)cc(C)c4)CC3)n[nH]c2=O)cc1 | i | -16 | -24% | -3% | x
CSc1ccccc1C(=O)Nc1ccc(CSc2ccccc2)cc1 | i | x | x | x | x
O=c1c(S(=O)(=O)c2ccc(Cl)cc2)cn(Cc2ccc(F)cc2)c2ccc(F)cc12 | i | -38* | 23% | 14% | u

Assay outcomes: PubChem, National Center for Advancing Translational Sciences (NCATS)
